Screening data (PubChem BioAssay)
RE007 growth inh – qHTS Assay for Inhibitors of the HIV-1 protein Vpr | S. pombe RE007 Vpr strain, BacTiter-Glo ATP luminescence, 24 h | Potency, µM (series often up to 92.2 µM), usual class: inhibitors | hit rate 0.21% among 360,000; active means well fitted falling curve with a large enough effect; inconclusive means small, poorly fitted or top-dose-only effect; inactive means no such curve, though single readings can be large or run the other way; further: nearly all actives have a fitted effect of over 50% in size
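Fission yeast strain RE007, carrying one chromosomally integrated HIV-1 vpr copy, was seeded at OD 0.01 in PMG+AL medium with 23 nL pinned compound. After 24 h at 30 °C and 99% humidity, viability was read by BacTiter-Glo luminescence.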
AmpC no deterg – qHTS Inhibitors of AmpC Beta-Lactamase (assay without detergent); P00811; AmpC nitrocefin hydrolysis, absorbance 480 nm, 0.0001% Triton; Potency, µM (top dose mostly 57.1 µM), actives largely listed as inhibitors; hit rate 0.52% among 330,000; further: nearly all actives have a fitted effect of over 20% in size
Target sequence (P00811 whole entry, looked up): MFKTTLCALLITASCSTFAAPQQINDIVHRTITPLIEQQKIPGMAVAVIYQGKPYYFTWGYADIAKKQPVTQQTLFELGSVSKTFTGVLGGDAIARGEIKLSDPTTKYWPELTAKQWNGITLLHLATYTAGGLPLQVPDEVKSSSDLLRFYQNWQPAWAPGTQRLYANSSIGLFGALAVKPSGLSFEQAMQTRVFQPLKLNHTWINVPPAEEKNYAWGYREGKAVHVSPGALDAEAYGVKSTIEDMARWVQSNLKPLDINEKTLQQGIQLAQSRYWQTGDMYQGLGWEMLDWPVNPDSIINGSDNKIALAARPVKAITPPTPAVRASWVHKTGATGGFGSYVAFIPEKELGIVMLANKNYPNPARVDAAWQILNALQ
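AmpC (5.3 nM in the dispensed reagent) in 20 mM phosphate pH 7.0 with 0.01% (detergent screen) or 0.0001% Triton X-100 was preincubated with compounds for 15 min at room temperature. Nitrocefin was then added from an 800 uM solution, and hydrolysis was followed at 480 nm.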
FBPA Giardia inh – qHTS Assay for Inhibitors of Fructose-1,6-bisphosphate Aldolase from Giardia Lamblia | hit rate 0.71% among 290,000 | purified Giardia FBPA | Potency, µM (top dose mostly 59.6 µM), actives largely listed as inhibitors; further: nearly all actives have a fitted effect of over 55% in size
Target sequence (A8B2U2 whole entry, looked up): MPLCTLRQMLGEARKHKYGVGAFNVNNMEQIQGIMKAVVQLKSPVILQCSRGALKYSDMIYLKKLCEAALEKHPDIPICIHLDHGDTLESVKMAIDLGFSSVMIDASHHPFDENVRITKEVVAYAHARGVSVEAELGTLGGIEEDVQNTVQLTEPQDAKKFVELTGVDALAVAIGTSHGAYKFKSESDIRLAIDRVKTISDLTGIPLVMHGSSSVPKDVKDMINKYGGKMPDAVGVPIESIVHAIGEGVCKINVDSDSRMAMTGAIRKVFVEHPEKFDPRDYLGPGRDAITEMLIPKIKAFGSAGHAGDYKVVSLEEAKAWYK
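40 nM FBPA preincubated 10 min at RT with compound (up to 57.5 uM final), then substrate plus GAPDH/TPI/NAD/arsenate coupling and diaphorase/resazurin added. Fluorescence read after 20 min at RT, 525/598 nm.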
Sm TGR inh – qHTS Assay for the Inhibitors of Schistosoma Mansoni Peroxiredoxins. Potency, µM (titrated, usually from 114 µM), actives largely listed as inhibitors. Schistosoma mansoni thioredoxin glutathione reductase (TGR), Q962Y6. hit rate 3% among 360,000. purified TGR, DTNB reduction, TNB absorbance 405 nm; further: nearly all actives have a fitted effect of over 60% in size
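TGR 20 nM + NADPH 100 uM (dispensed conc.), cpd preinc 15 min RT; start with NADPH (500 uM addition) then DTNB (15 mM addition). Kinetic TNB absorbance, 405 nm filter. Four-parameter Hill fit across titration.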
AmpC inh detg – qHTS Inhibitors of AmpC Beta-Lactamase (assay with detergent) | P00811 | AmpC hydrolysis of nitrocefin, absorbance 480 nm, 0.01% Triton | Potency, µM (doses to about 114 µM), hits mostly inhibitors | hit rate 0.041% among 370,000 | AID 485294, 2010; further: nearly all actives have a fitted effect of over 25% in size
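AmpC (5.3 nM in the dispensed reagent) in 20 mM phosphate pH 7.0 with 0.01% (detergent screen) or 0.0001% Triton X-100 was preincubated with compounds for 15 min at room temperature. Nitrocefin was then added from an 800 uM solution, and hydrolysis was followed at 480 nm.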
Hits are given with their value; . = inactive; ? = inconclusive; / = no result given; [ ] = another dose, or the depositor's remark. Shown are actives, neighbours in structure and some others; about 3.4% of the full set was active somewhere. Unless noted, the call rests on the fitted dose curve; in most records, active means well fitted curve in the direction sought with a large enough effect; inconclusive means small, poorly fitted or top-dose-only effect, or another doubt; inactive means no such curve, though single readings can be large; an effect the other way counts as inactive or inconclusive.

SMILES | RE007 growth inh | AmpC no deterg | FBPA Giardia inh | Sm TGR inh | AmpC inh detg
CC1CCCN(c2cc(N(C)CCO)c([N+](=O)[O-])c3nonc23)C1 (centres undefined) | . | . | . | . | .
Cc1cccc(NC(=S)NNC(=O)c2cccc([N+](=O)[O-])c2)c1 | . | . | . | . | .
Cc1cc(O)c(C(c2cccc(F)c2)N2CCN(c3ccccc3)CC2)c(=O)n1Cc1ccco1 (centres undefined) | / | / | / | 3.2µM | .
CCN1CCN(c2nc3ccccn3c(=O)c2/C=C(\C#N)S(=O)(=O)c2ccccc2)CC1 | . | . | . | . | .
CCOc1cc(C(=O)NCc2ccc3c(c2)OCO3)cc(OCC)c1OCC | . | . | . | 35µM | ?
O=P(Nc1c(Cl)cccc1Cl)(c1ccccc1)c1nc2c(s1)CCCC2 (centres undefined) | . | . | / | . | .
Cc1ccc(O)c(NC(=S)NC(=O)/C=C/c2ccco2)c1 | . | . | . | / | .
O=C(Nc1ccc(S(=O)(=O)Nc2nccs2)cc1)c1ccc(S(=O)(=O)N2CCOCC2)cc1 | . | . | . | . | .
COc1ccc(-c2cc3nc(C)cc(N)n3n2)cc1 | 16µM | . | . | . | .
COc1ccc(NC(=O)c2sc3nc4c(cc3c2N)CN(Cc2ccccc2)CC4)cc1OC | / | / | / | . | .
O=C(/C=C/c1ccc(F)cc1)NC(=S)NNC(=O)[C@H]1C[C@@H]1c1ccccc1 | . | 10µM | . | . | .
C/C(CC1CC(COCC(C)C)OC1=O)=N\Nc1nc(-c2ccccc2)cs1 (centres undefined) | . | ? | . | 56µM | .
N#Cc1ccc2sn(-c3ccccc3)c(=O)c2c1 | 7.9µM | / | / | / | /
COC(=O)C1=C(C)NC(C)=C(C(=O)OC)C1c1ccc(-c2cccc([N+](=O)[O-])c2)o1 | . | . | . | 39.8µM | .
O=C(COC(=O)/C=C/c1ccco1)NCc1ccccc1Cl | . | .[11.4 µM] | . | 18µM | .
COc1ccc(NC(=O)C(=S)N2CCCC2)cc1 | 16µM | . | . | . | .
COc1ccc(CNC(=O)COC(=O)/C=C/c2ccco2)cc1 | . | .[11.4 µM] | . | 35µM | .
N#CC(=C1CCCC1)c1nc(-c2ccccc2)cs1 | . | . | / | ? | .
O=c1oc2ccccc2c(N2CCN(c3ccc(F)cc3)CC2)c1CN1CCCC1 | / | / | / | . | .
CNCc1ccccc1Sc1ccc(O)c(O)c1 | . | . | 2.5µM | 22µM | ?
COc1ccc2c(c1)O[C@H](c1ccc3c(c1)OCO3)[C@@H](OC(=O)NCCc1ccc(OC)c(OC)c1)C2=O | / | / | . | / | /
COc1ccc2c(c1)c(C(O)CN1CCC3(CC1)OCCO3)c(C)n2C (centres undefined) | / | . | . | 25µM | ?
Cc1ccc(N/N=C2/CCCNC2=O)cc1 | . | . | . | 32µM | .
CCCCc1c(C)nc2cc(-c3ccco3)[nH]n2c1=O | . | . | . | . | ?
Cc1[nH]c2ccccc2c1C(O)CN1CCC2(CC1)OCCO2 (centres undefined) | . | . | . | 16µM | .
SMILES | RE007 growth inh | AmpC no deterg | FBPA Giardia inh | Sm TGR inh | AmpC inh detg
CC(C)Oc1ccc(CC2(CCc3ccncc3)C(=O)NC(=O)NC2=O)cc1 | . | . | . | . | .
CCC(OC(=O)c1nsc(Cl)c1Cl)C(=O)NCC1CCCO1 (centres undefined) | . | . | . | . | ?
O=[N+]([O-])c1ccc(NC(=S)NCCc2ccc(Cl)cc2)cc1 | ? | 0.14µM | . | ? | .
Cn1c(C(C#N)C2=C(Cl)C(=O)N(c3ccccc3)C2=O)nc2ccccc21 (centres undefined) | / | . | ? | 44.7µM | ?
O=c1c2cc([N+](=O)[O-])ccc2sn1-c1ccccc1 | 5.6µM | / | / | / | /
Cc1cc(C)cc(NC(=S)NC2CC3CCCC(C2)N3C2CC2)c1 (centres undefined) | . | . | . | / | .
CC(NC(=O)c1ccccc1F)c1nnc(SCC(=O)Nc2nccs2)n1C (centres undefined) | . | . | . | . | .
Cc1noc(C)c1CSCC(=O)Nc1cc(S(C)(=O)=O)ccc1Cl | . | . | / | . | .
O=C(Nc1ccc(S(=O)(=O)Nc2nccs2)cc1)c1ccc(F)c(S(=O)(=O)N2CCOCC2)c1 | . | 7.9µM | . | . | ?
Cc1nn(-c2ccc(F)cc2)c2nc(N)c(C#N)c(-c3ccc(O)c(O)c3)c12 | . | 14µM | . | . | .
Cc1ccc(C(=O)Nc2ccc3oc(-c4ccccc4C)nc3c2)cc1 | / | / | / | . | .
Cc1cnc(NC(=O)CN2CCN(c3ccccc3F)CC2)s1 | . | . | . | . | .
COc1ccc(-c2csc(NC3OC(=O)c4c3ccc(OC)c4OC)n2)cc1OC (centres undefined) | . | . | . | . | .
COc1cc(C(C(=O)NCC2CCCO2)N(C(=O)Cn2nnc3ccccc32)c2ccc(C(C)=O)cc2)ccc1O (centres undefined) | . | . | . | ? | .
Cc1ccnc(NS(=O)(=O)c2ccc(NC(=O)C3CCCNC3=O)cc2)n1 (centres undefined) | . | . | / | . | .
CC1(c2nnc(-c3cccc(Cl)c3)o2)CC(c2cccc([N+](=O)[O-])c2)=NO1 (centres undefined) | . | . | . | 44.7µM | .
COc1ccccc1OCC(=O)Nc1ccc2c(c1)n(C)c(=O)n2C | . | . | . | . | .
O=C(NCc1ccco1)c1sc2cc(Cl)ccc2c1Cl | ? | . | . | 40µM | .
CCc1nnc(NS(=O)(=O)c2ccc(NS(=O)(=O)c3ccc(NC(C)=O)cc3)cc2)s1 | / | . | . | . | .
COc1ccc(N2CC(C(=O)NCc3ccco3)CC2=O)cc1 (centres undefined) | . | . | . | 20µM | .
CSc1ccc(CNC(=O)c2cc3c(=O)n(Cc4ccco4)ccc3nc2C)cc1 | / | / | / | 45µM | .
O=C(NC1=NCCS1)C1CCN(S(=O)(=O)c2cc([N+](=O)[O-])ccc2Cl)CC1 | . | . | / | / | /
NS(=O)(=O)c1ccc(-n2ncc3c(=O)[nH]c(SCC(=O)Nc4nccs4)nc32)cc1 | . | . | . | . | .
O=C(COC(=O)/C=C/c1ccco1)NCCc1ccccc1 | . | .[11.4 µM] | . | 22µM | ?
COC(=O)c1ccc2nc(Nc3nc4c(F)cc(F)cc4s3)sc2c1 | / | . | . | . | .
COc1cccc(C2CC(=O)N3CN(c4cccc(Cl)c4C)CSC3=C2C#N)c1OC (centres undefined) | . | . | ? | . | ?
Cc1ccc(O)c(-c2[nH]ncc2C(=O)c2ccc(Br)cc2)c1 | . | 5.01µM | . | . | .
O=[N+]([O-])c1cccc(-c2ccc(/C=N/NC(=S)NCc3ccco3)o2)c1 | . | 8.9µM | . | . | .
CCC(CC)C(=O)Nc1ccc(C(=O)c2ccccc2)cc1 | . | . | . | . | ?
